# Source: PMC7862700, “An all-to-all approach to the identification of sequence-specific readers for epigenetic DNA modifications on cytosine”
# Key:
# Assay in all cases: DAPPL (digital affinity profiling via proximity ligation, sequencing); 10 mM Tris-HCl pH 7.5, 50 mM NaCl, 1 mM DTT, 4% glycerol, room temperature, 30 min; GST-TFs on glutathione beads, 16-mer random dsDNA library, 0.1% formaldehyde crosslink after washing; high values mean tight binding
# FEV = biological target: T1, FEV (Homo sapiens, UniProt Q99581 1-238); details: protein: recombinant; tags: N-terminal GST; dsDNA, one strand shown
# T1 sequence: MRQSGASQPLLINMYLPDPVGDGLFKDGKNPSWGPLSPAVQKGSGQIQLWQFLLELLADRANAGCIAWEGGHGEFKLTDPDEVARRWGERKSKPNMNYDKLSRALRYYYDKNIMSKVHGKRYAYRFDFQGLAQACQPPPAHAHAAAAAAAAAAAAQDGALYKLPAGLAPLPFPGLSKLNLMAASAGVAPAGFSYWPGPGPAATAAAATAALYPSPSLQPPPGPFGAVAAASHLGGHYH
# Method in brief: (§1)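 Binding signal is each hexamer's read frequency for a factor divided by its frequency in the tag-only sample. The factors were GST-fused human transcription factors from yeast, captured on glutathione beads, DNA-barcoded and pooled with that sample. Pools were incubated with 200 nmole of a random double-stranded 16-mer DNA library in Tris/NaCl/DTT/glycerol buffer at room temperature for 30 min, then washed, crosslinked with 0.1% formaldehyde, proximity-ligated with BsaI/T4 ligase (1 h, 37 °C), PCR-amplified and sequenced on an Illumina NextSeq500.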
# ETV5 = ETV5 (Homo sapiens, UniProt P41161 1-510); details: protein: recombinant; tags: N-terminal GST; dsDNA, one strand shown
# Method in brief: as §1
# HSF1 = HSF1 (Homo sapiens, UniProt Q00613 1-529); details: protein: recombinant; tags: N-terminal GST; chain copies: 3; dsDNA, one strand shown
# Method in brief: as §1
# SPIC = biological target: T2, SPIC (Homo sapiens, UniProt Q8N5J4 1-248); details: protein: recombinant; tags: N-terminal GST; dsDNA, one strand shown
# T2 sequence: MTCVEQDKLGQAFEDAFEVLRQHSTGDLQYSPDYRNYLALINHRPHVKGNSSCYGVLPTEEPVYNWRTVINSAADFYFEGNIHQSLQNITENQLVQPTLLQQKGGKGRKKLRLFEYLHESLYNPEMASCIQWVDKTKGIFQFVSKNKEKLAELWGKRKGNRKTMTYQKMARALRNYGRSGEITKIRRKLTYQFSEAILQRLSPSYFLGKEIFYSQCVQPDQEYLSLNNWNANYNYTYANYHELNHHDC
# Method in brief: as §1
# ELF4 = ELF4 (Homo sapiens, UniProt Q99607 1-663); details: protein: recombinant; tags: N-terminal GST; dsDNA, one strand shown
# Method in brief: as §1
# ELK4 = biological target: T3, ELK4 (Homo sapiens, UniProt P28324-2 1-405); details: protein: recombinant; tags: N-terminal GST; dsDNA, one strand shown
# T3 sequence: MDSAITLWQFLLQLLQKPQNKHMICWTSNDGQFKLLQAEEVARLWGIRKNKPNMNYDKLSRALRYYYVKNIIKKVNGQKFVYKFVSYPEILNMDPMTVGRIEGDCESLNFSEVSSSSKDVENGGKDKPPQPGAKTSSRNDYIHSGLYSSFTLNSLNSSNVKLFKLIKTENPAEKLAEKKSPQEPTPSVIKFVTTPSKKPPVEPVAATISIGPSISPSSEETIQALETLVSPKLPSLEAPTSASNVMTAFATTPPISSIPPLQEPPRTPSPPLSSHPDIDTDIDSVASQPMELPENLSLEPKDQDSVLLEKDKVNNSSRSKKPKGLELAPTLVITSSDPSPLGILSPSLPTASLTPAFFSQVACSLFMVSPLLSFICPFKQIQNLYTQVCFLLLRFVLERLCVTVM
# Method in brief: as §1
# ETV2 = biological target: T4, ETV2 (Homo sapiens, UniProt O00321 1-342); details: protein: recombinant; tags: N-terminal GST; dsDNA, one strand shown
# T4 sequence: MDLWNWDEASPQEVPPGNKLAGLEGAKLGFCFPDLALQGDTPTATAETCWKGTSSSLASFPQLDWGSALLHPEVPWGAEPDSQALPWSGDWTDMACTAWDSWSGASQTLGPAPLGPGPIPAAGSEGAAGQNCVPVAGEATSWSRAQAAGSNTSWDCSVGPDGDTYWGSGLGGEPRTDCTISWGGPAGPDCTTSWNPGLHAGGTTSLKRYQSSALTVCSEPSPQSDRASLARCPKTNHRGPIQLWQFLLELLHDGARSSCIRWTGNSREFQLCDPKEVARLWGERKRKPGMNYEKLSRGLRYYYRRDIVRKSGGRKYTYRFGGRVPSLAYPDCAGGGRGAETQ
# Method in brief: as §1
# ELF3 = biological target: T5, ELF3 (Homo sapiens, UniProt P78545 1-371); details: protein: recombinant; tags: N-terminal GST; dsDNA, one strand shown
# T5 sequence: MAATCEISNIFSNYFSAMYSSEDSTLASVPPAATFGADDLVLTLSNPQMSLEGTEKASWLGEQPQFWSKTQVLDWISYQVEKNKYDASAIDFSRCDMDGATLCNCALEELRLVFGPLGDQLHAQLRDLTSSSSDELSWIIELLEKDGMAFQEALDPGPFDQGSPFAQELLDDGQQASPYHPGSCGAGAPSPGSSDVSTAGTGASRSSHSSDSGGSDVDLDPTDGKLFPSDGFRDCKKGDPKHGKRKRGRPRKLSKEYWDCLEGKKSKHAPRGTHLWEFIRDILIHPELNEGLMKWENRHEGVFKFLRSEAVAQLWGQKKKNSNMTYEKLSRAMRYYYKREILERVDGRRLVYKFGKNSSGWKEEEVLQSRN
# Method in brief: as §1
# CRX = CRX (Homo sapiens, UniProt O43186 1-299); details: protein: recombinant; tags: N-terminal GST; dsDNA, one strand shown
# Method in brief: as §1
# ETV1 = ETV1 (Homo sapiens, UniProt P50549 1-477); details: protein: recombinant; tags: N-terminal GST; dsDNA, one strand shown
# Method in brief: as §1
# ERF = biological target: T6, ERF (Homo sapiens, UniProt P50548 1-548); details: protein: recombinant; tags: N-terminal GST; dsDNA, one strand shown
# T6 sequence: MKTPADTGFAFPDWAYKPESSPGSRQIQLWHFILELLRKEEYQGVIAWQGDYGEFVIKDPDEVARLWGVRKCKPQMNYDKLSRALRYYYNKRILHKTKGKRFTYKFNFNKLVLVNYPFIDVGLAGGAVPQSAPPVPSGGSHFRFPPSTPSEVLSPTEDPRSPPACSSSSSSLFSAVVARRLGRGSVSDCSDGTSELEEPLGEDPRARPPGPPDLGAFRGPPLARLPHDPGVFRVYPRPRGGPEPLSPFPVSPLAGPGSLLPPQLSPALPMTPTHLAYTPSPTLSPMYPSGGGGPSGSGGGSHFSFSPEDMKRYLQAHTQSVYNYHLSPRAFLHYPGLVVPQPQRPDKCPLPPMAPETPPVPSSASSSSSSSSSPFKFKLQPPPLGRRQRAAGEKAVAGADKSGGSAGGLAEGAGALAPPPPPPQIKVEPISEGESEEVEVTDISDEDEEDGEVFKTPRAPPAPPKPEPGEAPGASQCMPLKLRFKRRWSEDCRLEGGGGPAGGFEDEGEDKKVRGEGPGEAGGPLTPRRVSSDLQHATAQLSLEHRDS
# Method in brief: as §1
# ETV3L = biological target: T7, ETV3L (Homo sapiens, UniProt Q6ZN32 1-361); details: protein: recombinant; tags: N-terminal GST; dsDNA, one strand shown
# T7 sequence: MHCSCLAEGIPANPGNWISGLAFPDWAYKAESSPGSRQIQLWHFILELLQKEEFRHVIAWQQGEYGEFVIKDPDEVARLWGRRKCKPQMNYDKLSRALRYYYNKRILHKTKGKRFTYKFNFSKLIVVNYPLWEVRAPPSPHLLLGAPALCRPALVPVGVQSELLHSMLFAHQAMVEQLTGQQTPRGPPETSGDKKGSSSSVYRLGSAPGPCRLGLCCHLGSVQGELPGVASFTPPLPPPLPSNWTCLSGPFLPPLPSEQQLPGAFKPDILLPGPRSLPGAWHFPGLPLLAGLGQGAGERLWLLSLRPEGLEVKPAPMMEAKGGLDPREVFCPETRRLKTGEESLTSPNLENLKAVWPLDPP
# Method in brief: as §1
# ETS2 = biological target: T8, ETS2 (Homo sapiens, UniProt P15036 1-469); details: protein: recombinant; tags: N-terminal GST; dsDNA, one strand shown
# T8 sequence: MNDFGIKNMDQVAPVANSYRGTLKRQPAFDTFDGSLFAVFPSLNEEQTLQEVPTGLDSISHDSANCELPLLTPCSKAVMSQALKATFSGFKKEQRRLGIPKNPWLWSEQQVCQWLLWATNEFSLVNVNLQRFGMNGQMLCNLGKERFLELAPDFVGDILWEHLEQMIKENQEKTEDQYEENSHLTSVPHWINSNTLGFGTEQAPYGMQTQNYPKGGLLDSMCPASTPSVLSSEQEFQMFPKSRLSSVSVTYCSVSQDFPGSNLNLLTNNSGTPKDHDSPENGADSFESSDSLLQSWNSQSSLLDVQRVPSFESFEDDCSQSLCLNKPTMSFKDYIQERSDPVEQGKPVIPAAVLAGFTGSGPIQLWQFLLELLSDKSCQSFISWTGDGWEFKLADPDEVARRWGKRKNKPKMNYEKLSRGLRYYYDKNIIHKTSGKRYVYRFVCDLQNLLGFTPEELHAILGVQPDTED
# Method in brief: as §1
# SPDEF = biological target: T9, SPDEF (Homo sapiens, UniProt O95238 1-335); details: protein: recombinant; tags: N-terminal GST; dsDNA, one strand shown
# T9 sequence: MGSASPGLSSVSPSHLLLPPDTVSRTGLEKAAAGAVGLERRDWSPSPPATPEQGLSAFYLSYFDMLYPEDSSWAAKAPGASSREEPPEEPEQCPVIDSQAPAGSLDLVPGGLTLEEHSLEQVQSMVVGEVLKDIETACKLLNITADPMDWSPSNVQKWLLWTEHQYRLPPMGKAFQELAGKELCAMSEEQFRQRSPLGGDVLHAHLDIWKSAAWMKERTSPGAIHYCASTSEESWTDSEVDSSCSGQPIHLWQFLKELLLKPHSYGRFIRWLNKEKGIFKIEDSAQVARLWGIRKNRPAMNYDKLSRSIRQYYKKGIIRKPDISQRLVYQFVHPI
# Method in brief: as §1
# ETV7 = biological target: T10, ETV7 (Homo sapiens, UniProt Q9Y603 1-341); details: protein: recombinant; tags: N-terminal GST; dsDNA, one strand shown
# T10 sequence: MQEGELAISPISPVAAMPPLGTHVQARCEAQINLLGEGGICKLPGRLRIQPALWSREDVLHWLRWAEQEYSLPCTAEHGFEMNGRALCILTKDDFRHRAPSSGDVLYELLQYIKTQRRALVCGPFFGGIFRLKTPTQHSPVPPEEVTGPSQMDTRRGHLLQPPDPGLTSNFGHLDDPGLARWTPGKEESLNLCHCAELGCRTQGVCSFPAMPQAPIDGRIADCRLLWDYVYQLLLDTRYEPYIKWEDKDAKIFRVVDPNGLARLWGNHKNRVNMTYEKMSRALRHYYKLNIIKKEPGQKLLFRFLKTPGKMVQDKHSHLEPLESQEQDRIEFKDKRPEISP
# Method in brief: as §1
# ELF5 = biological target: T11, ELF5 (Homo sapiens, UniProt Q9UKW6-2 1-255); details: protein: recombinant; tags: N-terminal GST; dsDNA, one strand shown
# T11 sequence: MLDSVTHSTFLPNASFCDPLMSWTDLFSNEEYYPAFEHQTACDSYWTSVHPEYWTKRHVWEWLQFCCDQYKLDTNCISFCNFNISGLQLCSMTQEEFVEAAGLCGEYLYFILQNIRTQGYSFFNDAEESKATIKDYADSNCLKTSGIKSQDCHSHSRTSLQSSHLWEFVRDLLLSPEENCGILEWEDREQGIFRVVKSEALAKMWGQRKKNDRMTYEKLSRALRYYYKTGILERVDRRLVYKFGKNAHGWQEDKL
# Method in brief: as §1
# ETV3 = biological target: T12, ETV3 (Homo sapiens, UniProt P41162-2 1-143); details: protein: recombinant; tags: N-terminal GST; dsDNA, one strand shown
# T12 sequence: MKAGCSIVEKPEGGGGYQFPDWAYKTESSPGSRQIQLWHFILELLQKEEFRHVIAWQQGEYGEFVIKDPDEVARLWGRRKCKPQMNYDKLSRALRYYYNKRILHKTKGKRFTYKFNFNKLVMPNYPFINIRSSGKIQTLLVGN
# Method in brief: as §1
# ETV6 = ETV6 (Homo sapiens, UniProt P41212 1-452); details: protein: recombinant; tags: N-terminal GST; dsDNA, one strand shown
# Method in brief: as §1
# Chain of HSF1 (Q00613 whole entry): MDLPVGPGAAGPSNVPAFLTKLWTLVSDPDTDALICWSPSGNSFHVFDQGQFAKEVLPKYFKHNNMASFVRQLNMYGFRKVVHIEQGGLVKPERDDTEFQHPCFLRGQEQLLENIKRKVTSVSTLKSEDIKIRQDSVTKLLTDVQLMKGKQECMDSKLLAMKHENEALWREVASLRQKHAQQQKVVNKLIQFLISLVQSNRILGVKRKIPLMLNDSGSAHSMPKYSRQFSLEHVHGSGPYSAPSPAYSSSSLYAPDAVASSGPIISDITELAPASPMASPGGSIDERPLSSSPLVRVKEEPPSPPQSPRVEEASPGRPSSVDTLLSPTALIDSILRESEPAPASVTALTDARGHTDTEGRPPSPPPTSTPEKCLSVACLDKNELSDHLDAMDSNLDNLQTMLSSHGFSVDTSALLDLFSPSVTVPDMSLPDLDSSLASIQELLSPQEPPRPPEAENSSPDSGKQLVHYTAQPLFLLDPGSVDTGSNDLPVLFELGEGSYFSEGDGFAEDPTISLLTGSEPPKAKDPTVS
# Chain of CRX (O43186 whole entry): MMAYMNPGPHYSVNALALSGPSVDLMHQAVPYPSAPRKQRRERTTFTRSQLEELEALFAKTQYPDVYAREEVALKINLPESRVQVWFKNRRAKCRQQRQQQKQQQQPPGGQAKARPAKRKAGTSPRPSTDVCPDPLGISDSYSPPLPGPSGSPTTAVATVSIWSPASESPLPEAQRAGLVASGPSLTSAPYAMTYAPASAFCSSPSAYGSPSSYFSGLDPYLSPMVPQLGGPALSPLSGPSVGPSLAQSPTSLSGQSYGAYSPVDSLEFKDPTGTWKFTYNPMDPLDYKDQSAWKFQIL
# Chain of ETV6 (P41212 whole entry): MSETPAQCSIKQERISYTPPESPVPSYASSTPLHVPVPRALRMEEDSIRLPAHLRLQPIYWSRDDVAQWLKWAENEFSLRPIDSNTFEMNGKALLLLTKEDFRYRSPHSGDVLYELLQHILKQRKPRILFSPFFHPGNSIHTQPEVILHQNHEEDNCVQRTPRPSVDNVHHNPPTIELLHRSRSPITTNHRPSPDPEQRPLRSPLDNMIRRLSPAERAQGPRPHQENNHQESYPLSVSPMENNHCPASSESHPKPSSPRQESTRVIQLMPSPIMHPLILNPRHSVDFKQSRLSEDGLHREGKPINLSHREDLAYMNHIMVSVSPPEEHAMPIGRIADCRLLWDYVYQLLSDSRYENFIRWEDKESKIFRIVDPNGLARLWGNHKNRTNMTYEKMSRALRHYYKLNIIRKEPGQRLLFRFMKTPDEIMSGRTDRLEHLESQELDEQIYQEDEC
# Chain of ETV1 (P50549 whole entry): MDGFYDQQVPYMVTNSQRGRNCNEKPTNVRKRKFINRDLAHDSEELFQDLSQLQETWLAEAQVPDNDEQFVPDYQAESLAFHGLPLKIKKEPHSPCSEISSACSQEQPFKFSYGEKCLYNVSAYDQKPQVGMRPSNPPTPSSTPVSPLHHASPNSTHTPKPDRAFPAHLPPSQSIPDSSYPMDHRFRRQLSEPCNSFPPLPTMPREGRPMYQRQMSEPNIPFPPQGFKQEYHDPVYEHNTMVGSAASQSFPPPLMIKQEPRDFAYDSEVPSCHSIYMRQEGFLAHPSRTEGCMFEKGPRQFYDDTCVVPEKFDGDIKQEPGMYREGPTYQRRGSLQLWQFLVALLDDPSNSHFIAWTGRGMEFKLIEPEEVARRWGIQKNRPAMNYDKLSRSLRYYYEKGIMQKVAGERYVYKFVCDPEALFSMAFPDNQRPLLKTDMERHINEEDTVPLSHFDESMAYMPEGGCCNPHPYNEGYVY
# Chain of ELF4 (Q99607 whole entry): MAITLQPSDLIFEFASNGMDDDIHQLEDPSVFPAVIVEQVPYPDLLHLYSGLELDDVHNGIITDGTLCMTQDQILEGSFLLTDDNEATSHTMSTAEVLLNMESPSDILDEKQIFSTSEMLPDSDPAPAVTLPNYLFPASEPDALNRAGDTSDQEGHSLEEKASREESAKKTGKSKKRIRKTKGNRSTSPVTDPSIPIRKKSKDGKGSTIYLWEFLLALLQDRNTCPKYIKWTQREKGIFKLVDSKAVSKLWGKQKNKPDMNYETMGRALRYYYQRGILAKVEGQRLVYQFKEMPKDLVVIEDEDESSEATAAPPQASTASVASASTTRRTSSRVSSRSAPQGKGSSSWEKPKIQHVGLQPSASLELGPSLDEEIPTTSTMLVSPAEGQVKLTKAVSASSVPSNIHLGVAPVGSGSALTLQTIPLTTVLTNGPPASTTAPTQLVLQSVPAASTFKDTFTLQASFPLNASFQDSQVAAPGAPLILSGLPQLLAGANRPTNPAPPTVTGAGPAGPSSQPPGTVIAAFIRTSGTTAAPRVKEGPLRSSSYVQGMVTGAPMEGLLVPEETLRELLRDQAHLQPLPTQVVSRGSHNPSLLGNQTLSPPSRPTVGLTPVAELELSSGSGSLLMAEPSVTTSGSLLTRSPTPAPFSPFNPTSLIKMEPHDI
# Chain of ETV5 (P41161 whole entry): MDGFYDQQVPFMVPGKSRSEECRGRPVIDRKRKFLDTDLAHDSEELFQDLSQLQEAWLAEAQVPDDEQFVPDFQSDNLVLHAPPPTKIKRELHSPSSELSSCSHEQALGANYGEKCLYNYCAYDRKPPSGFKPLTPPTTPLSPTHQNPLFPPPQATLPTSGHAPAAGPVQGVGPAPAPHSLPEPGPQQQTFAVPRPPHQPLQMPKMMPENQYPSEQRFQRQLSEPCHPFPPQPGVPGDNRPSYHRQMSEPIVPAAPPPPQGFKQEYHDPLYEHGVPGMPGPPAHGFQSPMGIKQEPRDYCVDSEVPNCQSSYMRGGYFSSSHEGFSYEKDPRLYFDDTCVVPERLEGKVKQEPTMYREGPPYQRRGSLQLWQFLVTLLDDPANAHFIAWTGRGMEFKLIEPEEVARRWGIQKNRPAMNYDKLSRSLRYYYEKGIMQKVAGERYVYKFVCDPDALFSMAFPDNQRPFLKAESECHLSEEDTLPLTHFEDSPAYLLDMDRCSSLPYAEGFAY
sequence,measurement,setting,value
CTACAC,binding signal,FEV,"1.27 fold enrichment (6-mer frequency, TF over GST control)"
same,binding signal,ETV5,"1.26 fold enrichment (6-mer frequency, TF over GST control)"
same,binding signal,HSF1,"1.11 fold enrichment (6-mer frequency, TF over GST control)"
same,binding signal,SPIC,"1.32 fold enrichment (6-mer frequency, TF over GST control)"
same,binding signal,ELF4,"1.17 fold enrichment (6-mer frequency, TF over GST control)"
same,binding signal,ELK4,"1.23 fold enrichment (6-mer frequency, TF over GST control)"
same,binding signal,ETV2,"1.19 fold enrichment (6-mer frequency, TF over GST control)"
same,binding signal,ELF3,"1.39 fold enrichment (6-mer frequency, TF over GST control)"
same,binding signal,CRX,"1.05 fold enrichment (6-mer frequency, TF over GST control)"
same,binding signal,ETV1,"1.28 fold enrichment (6-mer frequency, TF over GST control)"
same,binding signal,ERF,"1.31 fold enrichment (6-mer frequency, TF over GST control)"
same,binding signal,ETV3L,"1.4 fold enrichment (6-mer frequency, TF over GST control)"
same,binding signal,ETS2,"1.25 fold enrichment (6-mer frequency, TF over GST control)"
same,binding signal,SPDEF,"1.39 fold enrichment (6-mer frequency, TF over GST control)"
same,binding signal,ETV7,"1.25 fold enrichment (6-mer frequency, TF over GST control)"
same,binding signal,ELF5,"1.36 fold enrichment (6-mer frequency, TF over GST control)"
same,binding signal,ETV3,"1.39 fold enrichment (6-mer frequency, TF over GST control)"
same,binding signal,ETV6,"1.36 fold enrichment (6-mer frequency, TF over GST control)"
